Screening results from PubChem.
An excerpt weighted towards active compounds, which were near 11% of everything screened.
ALDH1A1 inh = blocks purified human ALDH1A1 activity | P00352 | Purified ALDH1A1, NADH fluorescence, propionaldehyde substrate | Potency, µM (highest dose often 75.3 µM), for the others: at the highest dose activity, negative = inhibition, actives largely listed as inhibitors | 7.3% of 220,000 active; active = well fitted inhibition curve with a large enough effect, not every such curve was filed as active; inconclusive = small, poorly fitted or top-dose-only effect, or another doubt; inactive = no such curve, though single readings can be large or run the other way;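 note: potency is the fitted concentration of half-maximal effect; plate controls were no enzyme wells and a reference inhibitor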
HPGD inh = blocks human HPGD enzyme activity | purified HPGD, NADH fluorescence kinetic, PGE2 substrate | 4.3% of 150,000 active | Potency, µM, for inactives: at the top dose activity change, negative = inhibition, usual class: inhibitors | P15428 | AID 894; active = well fitted inhibition curve with a large enough effect, not every such curve was filed as active; inconclusive = small, poorly fitted or top-dose-only effect, or another doubt; inactive = no such curve, though single readings can be large or run the other way; note: potency is the fitted concentration of half-maximal effect; % is set by controls: 0 for no effect and ±100 for the full control effect
Target sequence (P15428 whole entry, looked up): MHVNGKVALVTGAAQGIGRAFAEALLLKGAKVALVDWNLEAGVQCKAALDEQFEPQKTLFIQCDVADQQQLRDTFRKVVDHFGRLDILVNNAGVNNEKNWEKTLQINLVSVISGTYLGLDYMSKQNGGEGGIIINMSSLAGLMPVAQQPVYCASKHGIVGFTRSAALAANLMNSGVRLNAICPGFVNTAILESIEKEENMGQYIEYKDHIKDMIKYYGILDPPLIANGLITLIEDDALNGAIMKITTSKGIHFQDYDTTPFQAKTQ
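NADH formation kinetics: reaction with 30 uM PGE2 and 1 mM NAD+ (final), 20 nM enzyme, Tris-HCl pH 8 with Tween 20, after 15 min compound preincubation at room temperature. Fluorescence change, last versus first of five reads.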
HTT ATP protect = protects HTT-Q103 PC12 cells, measured by ATP | AID 1471 | PC12 HTT-Q103 induced, cytoprotection, ATP luminescence, 40 h | Potency, µM (top dose mostly 56.4 µM), inactives show cytoprotection (ATP increase), usual class: activators | 0.14% of 230,000 active; note: potency is the fitted concentration of half-maximal effect; % of control where 0% means no effect; nearly all actives have a fitted effect of over 45% in size
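Compounds added alongside 100 nM tebufenozide, which induces toxic Q103 huntingtin exon 1-GFP in stable PC12 cells; surviving cells quantified by luminescent ATP measurement. Medium: phenol red-free DMEM, 5% equine and 5% calf serum.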
PNC inhibitor = blocks assembly of the perinucleolar compartment | PC3M PTB-GFP, PNC prevalence imaging, 16 h; hits give low values | activity change (PNC), negative = inhibition, % at 10 µM | 3.1% of 140,000 active | AID 2417;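 active = readout at or below -70, meaning at least 70% loss of cells showing the perinucleolar compartment, a nuclear body marking cancer cells; inconclusive = readout between -30 and a set limit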;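 note: plate controls were DMSO wells for no effect and camptothecin positive control wells for full effect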
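PC3M cells stably expressing PTB-GFP, 750–1000 cells/well, treated 16 h at 37 °C with compound (23 nl of library stock), in duplicate. After paraformaldehyde fixation and Hoechst stain, imaged at 20x; PNC prevalence scored by image analysis.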
RGS12 GoLoco inh = inhibitors of human Gai1-RGS12 GoLoco interaction (red fluorophore) | Potency, µM (series often up to 61.6 µM), for inactives: at the highest dose activity, negative = inhibition, most hits filed as inhibitors | P63096 | AID 880 | Gai1:RGS12 GoLoco peptide FP, rhodamine, 10 min | 0.44% of 230,000 active; active = well fitted inhibition curve with a large enough effect, not every such curve was filed as active; inactive = no such curve, though single readings can be large or run the other way; note: potency is the fitted concentration of half-maximal effect; % is set by controls: 0 for no effect and ±100 for the full control effect; nearly all actives have a fitted effect of over 30% in size
Target sequence (P63096 whole entry, looked up): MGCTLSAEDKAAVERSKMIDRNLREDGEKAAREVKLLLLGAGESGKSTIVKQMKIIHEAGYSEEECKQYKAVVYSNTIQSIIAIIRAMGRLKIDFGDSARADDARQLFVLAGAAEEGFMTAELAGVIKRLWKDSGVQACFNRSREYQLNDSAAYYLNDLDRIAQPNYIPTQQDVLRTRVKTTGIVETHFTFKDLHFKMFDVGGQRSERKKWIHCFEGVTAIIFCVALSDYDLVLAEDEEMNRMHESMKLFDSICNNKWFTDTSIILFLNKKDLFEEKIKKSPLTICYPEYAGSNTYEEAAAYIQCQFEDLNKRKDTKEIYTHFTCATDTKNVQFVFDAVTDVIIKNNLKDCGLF
HTT aggregate = reduces HttQ103-GFP aggregates in PC12 cells. PC12 HttQ103-GFP aggregates, Acumen cytometry, 40 h. Potency, µM (series often up to 46.1 µM), without a hit: at the top dose activity change, negative = inhibition, actives largely listed as inhibitors. 1.1% of 220,000 active; note: potency is the fitted concentration of half-maximal effect; % is set by controls: 0 for no effect and ±100 for the full control effect; nearly all actives have a fitted effect of over 60% in size
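Inducible Q103 Huntingtin exon 1–GFP PC12 line, 1500 cells/well in phenol red free DMEM with 5% equine and 5% calf serum. Tebufenozide 100 nM induced expression; compounds titrated; aggregates quantified by cytometry.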
* hit, by the source's call; ? = inconclusive; nt = no result given; [ ] = remark or other dose. Unless noted, calls come from the whole dose curve; as a rule, active = well fitted curve in the direction sought with a large enough effect; inconclusive = small, poorly fitted or top-dose-only effect, or another doubt; inactive = no such curve, though single readings can be large; an effect the other way counts as inactive or inconclusive.

SMILES	ALDH1A1 inh	HPGD inh	HTT ATP protect	PNC inhibitor	RGS12 GoLoco inh	HTT aggregate
CCn1c(C)nc2cc(C(=O)N=Nc3c(O)[nH]c4ccccc34)ccc21	-15%	-29%	-21%[10 µM]	-93*	4%	-3%
Cc1cc(Cl)c(S(=O)(=O)N/N=C/c2ccc3c(c2)OCO3)c(Cl)c1	11µM*	-20%	-9%	60	-4%	-17%
CCC(=O)NC(=S)NNC(=O)COc1ccc(Br)cc1	24µM*	nt	nt	nt	10%	nt
COc1ccc(CNC(=O)C(=O)NCc2cccnc2)cc1	0%	nt	nt	nt	9%	nt
COc1ccc(C(=O)NC(=S)NNC(=O)CNC(=O)C2CCCCC2)cc1	22µM*	nt	-26%	nt	7%	8%
O=C(O)c1cccc(SSc2cccc(C(=O)O)c2)c1	-11%[13.5 µM]	4.5µM*	-3%[10 µM]	nt	9%[14.2 µM]	nt
COC(=O)CN1C(=S)N(c2ccc(Cl)cc2)C(=O)C1CC(=O)Nc1ccc(F)cc1 (stereo not given)	?	-14%	2%[10 µM]	?	0%	5%
CC1CCc2c(sc3ncn(CC(=O)N4CCCCC4)c(=O)c23)C1 (stereo not given)	-6%	nt	-9%[10 µM]	nt	3%	-9%[9.22 µM]
COc1ccc(O)c(/C=N/N2CCOCC2)c1	nt	nt	17%[10 µM]	nt	2%	2%[9.22 µM]
N[C@@H](C(=O)O)c1cc(O)ccc1Cl	-8%	-28%	-41%[1.9 µM]	nt	-6%	nt
CCOC(=O)CS(=O)(=O)c1nc(-c2ccccc2)cc(C(F)(F)F)n1	-1%	14µM*	?	?	4%	-24%[9.22 µM]
O=C1NC(=S)S/C1=C\c1ccc(SCc2ccccc2)o1	?	18µM*	9%[10 µM]	34	11%	?
COc1ccc2cc(/C=N/NC(=O)c3ccc(CN(c4ccc(C)c(C)c4)S(C)(=O)=O)cc3)c(Cl)nc2c1	?	?	5%[1.9 µM]	18	44%	-15%
CCCS(=O)(=O)N1CCC(C(=O)NCCN(C)Cc2ccccc2)CC1	7%	-2%	1%	52	-3%	6%
CCCOc1ccc(NC(=O)CC2C(=O)N(Cc3ccccc3)C(=S)N2Cc2cccs2)cc1 (stereo not given)	?	-17%	14%[10 µM]	6	11%	3%
COc1ccc(OC)c(/C=N/NC(=O)c2cc3c(OC)c(OC)ccc3[nH]2)c1	-14%	-17%	16%[0.074 µM]	-112*	-1%	9%
CCOC(=O)c1c(C)nc(C)c(C(=O)OCC)c1-c1ccc(O)c(OC)c1	16µM*	nt	-11%	nt	-15%	-15%
COc1ccc(NC(=O)c2ccc(-c3ccccc3C(F)(F)F)o2)cc1	-11%	-9%	nt	-100*	1%	9%
O=CC(=O)c1ccccc1	2.8µM*	-8%	-30%	nt	1%	nt
O=C1OCCC1Sc1ncnc2sc3c(c12)CCC3 (stereo not given)	-7%	-19%	12%[10 µM]	238	5%	-14%
CCCCn1ccnc1C(=O)c1ccc(S(=O)(=O)N(CCOC)CCOC)cc1	5%	-9%	2%	70	5%	-4%
FC(F)(F)c1ccccc1-c1ccc2ncnc(NC3CCNCC3)c2c1	9%	-7%	-63%	nt	2%	nt
COc1ccc(CCNC(=O)CSc2nnnn2-c2ccccc2)cc1	1.6µM*	-5%	1%	19	1%	-4%[9.22 µM]
C=C1NC(=O)c2cc(CN(C)c3ccc(C(=O)N[C@@H](CCC(=O)O)C(=O)O)s3)ccc2N1	nt	nt	?	nt	-6%	-20%
Cc1ccccc1-n1c(SCC(=O)c2cc(C)n(C)c2C)nnc1-c1cccnc1	?	25µM*	-3%[10 µM]	-5	49%	12%
SMILES	ALDH1A1 inh	HPGD inh	HTT ATP protect	PNC inhibitor	RGS12 GoLoco inh	HTT aggregate
CCN1C(=O)c2cccc3c(S(=O)(=O)NCC4CCCO4)ccc1c23 (stereo not given)	nt	nt	-1%[10 µM]	nt	7%	23%[9.22 µM]
CC1=CC(C)(C)Nc2ccc(CSc3ccccc3)cc21	?	?	6%[10 µM]	nt	-5%[14.2 µM]	nt
Nc1nnc(Cc2ccc(Cl)c(Cl)c2)s1	?	-19%	-3%	-20	10%	5.6µM*
O=C(c1ccc(CNc2c(N3CCCC3)c(=O)c2=O)cc1)N1CCc2ccccc2C1	10%	3.5µM*	-7%	?	2%	?
O=C(c1ccncc1)N1CCC2(CC1)CCN(c1ccncc1)CC2	-4%	-3%	?	nt	-5%	nt
Cn1c(=O)[nH]c(Nc2ccc(F)cc2)c([N+](=O)[O-])c1=O	-7%	-29%	nt	-109*	9%	-8%
COc1ccc(N2CCC(CNC(=O)Nc3ccccc3)C2)cc1 (stereo not given)	5µM*	?	-14%	3	-13%	-9%
CCOC(=O)CN1CC23C=CC(O2)C(C(=O)NCc2cccs2)C3C1=O (stereo not given)	12%	-3%	-2%	38	-1%	-19%[9.22 µM]
C/C=C/C1Oc2ccc(OC)cc2N2C(=O)C(C)C(OCOC)C12 (stereo not given)	10%[13.5 µM]	nt	-7%[10 µM]	nt	nt	nt
O=C(N/N=C/c1ccc2c(c1)OCO2)c1cc(-c2ccc(F)cc2)nc2ccccc12	-7%	?	-33%[10 µM]	-96*	14%	7%
O=C(O)CCCNC(=O)CC1S/C(=N/N=C/c2ccccc2O)NC1=O (stereo not given)	5%	nt	11%[10 µM]	nt	5%	14%
S=C(Nc1ccccn1)NC1CCCCC1	nt	nt	20%[10 µM]	nt	-7%	-6%[9.22 µM]
Cc1ccc(C(=S)N2CCN(Cc3ccccc3)CC2)s1	14µM*	nt	nt	nt	-7%	33%
CCc1nn2c(=O)cc(COc3ccc(/C=C4\C(=N)N5N=C(C)SC5=NC4=O)cc3)nc2s1	8.9µM*	nt	-40%	nt	9%	16%
O=C(CC(=O)c1ccccc1O)c1cccc(F)c1	-12%	20µM*	-65%	-28	14%	?
O=C(c1ccc(F)cc1)N1CCCCC(Sc2nnnn2-c2ccccc2)C1=O (stereo not given)	4.5µM*	-17%	-13%	?	-3%	-8%
CCC(=O)c1ccc(N2CCCC2)c(F)c1	-4%	-22%	-1%[10 µM]	-4	-2%	-9%
CC(=O)NCCNc1ncnc2ccc(-c3ccccc3C)cc12	?	nt	-48%	nt	9%	nt
C=CCn1c(-c2ccccc2)c[nH]c1=S	?	?	-22%	-117*	-17%	?
Cc1ccc(C)c(Nc2ncnc(N)c2[N+](=O)[O-])c1	3%	-29%	nt	-124*	2%	8%
C/C(=C\C(=O)c1ccc(F)cc1)Nc1ccc(N2CCOCC2)cc1	?	-17%	-12%[0.074 µM]	-12	3%	2%
Cc1nn(-c2c(Cl)cc(Cl)cc2Cl)c(=O)c2ccccc12	-11%	13µM*	14%[10 µM]	-8	-67%	22%
